In all, about 290,000 compounds went through this assay and about 1,000 (0.34%) were called active. For the sample, actives were picked, then their nearest neighbours and some compounds at random. A number with no mark means an inactive call. Rule as the data show it: active = percent response above about 24% (passing the limit was not always enough); inactive = the rest.
The compounds below were run on MEKK2 (MAP3K2) mutant PB1 domain binding to MEK5, human (assay: MEK5 binding signal on mutant MEKK2 PB1, primary screen, biochemical, multiplex bead flow cytometry, Alexa488-MEK5 (AID 1530)). Details: at 10 µM, hits give high values.

Compound | percent response
O=C(CCc1nnc2ccc(NCCCN3CCCC3=O)nn12)NCc1ccccc1Cl | 6%
Cc1ccc2nc(-c3ccc(NC(=O)c4cccnc4)cc3)oc2c1 | 0%
C#CCOCCOCCOCCNc1nc(N2CCN(C(=O)[C@H](CCCCN)n3cc([C@@H](N)C(C)CC)nn3)CC2)nc(N2CCN(C(=O)[C@H](Cc3ccc(O)cc3)n3cc([C@@H](N)C(C)CC)nn3)CC2)n1 (some centres not stated) | 56% (active)
COc1cccc2sc(N(CCCN(C)C)C(=O)C(c3ccccc3)c3ccccc3)nc12 | 22%
CCN(CC)CCN(C(=O)c1ccc(S(=O)(=O)N2CCOCC2)cc1)c1nc2cc3c(cc2s1)OCCO3 | 11%
Cc1ccc(S(=O)(=O)NC(=O)N2CCCN(Cc3ccc(F)cc3)CC2)cc1 | -4%
O=C(CC1NCCNC1=O)Nc1cc(Cl)cc(Cl)c1 (configuration not stated) | 2%
Cc1[nH]n(C(N)=S)c(=O)c1N=Nc1ccc(Cl)cc1Cl | 2%
COc1cccc2sc(N(CCCN(C)C)C(=O)CCS(=O)(=O)c3ccccc3)nc12 | 6%
Nc1nc(Nc2ccccc2)nc(NCCO)c1[N+](=O)[O-] | -1%
O=C(NCCc1ccc(Cl)cc1)C1CC(=O)N(C2CCCCC2)C1 (configuration not stated) | -5%
COC(=O)Cn1c(=NC(=O)CSCC(=O)Nc2cc(C)on2)sc2ccccc21 | 8%
CC1=C(C)CC(C(=O)NNC(=O)c2ccccc2O)C(C(=O)O)C1 (configuration not stated) | 16%
CCn1cc(CN2CCC(C(=O)Nc3cccc(-c4cccc(Cl)c4)c3)CC2)cn1 | 21%
c1ccc2c(CSCc3nc4ccccc4[nH]3)cccc2c1 | 1%
Cc1cccc(-c2nc3ccc(C(=O)NCCN4CCN(C)CC4)cc3nc2-c2cccc(C)c2)c1 | 34% (active)
CC(=O)Nc1ccc(-c2nc3ccccc3o2)cc1 | 28% (active)
COc1ccc(-c2nnc(NC(=O)CS(=O)(=O)c3ccc(Cl)cc3)o2)c(OC)c1 | 2%
CN1CCN(CCCNC(=O)c2ccc(/C=C3\Oc4ccccc4N(Cc4ccc(Cl)cc4)C3=O)cc2)CC1 | 48% (active)
COc1ccc(C2NC(=O)C(=O)/C2=C(\O)c2ccc(Cl)cc2)cc1OC (configuration not stated) | 5%
O=C(Cn1ncc2c3ccccc3n(Cc3ccccc3)c2c1=O)NCCCN1CCOCC1 | 4%

Compound | percent response
Cn1c(Nc2cccc(Cl)c2)nc2ccccc21 | 4%
Cc1c(C(=O)N2CCN(c3ccc(F)cc3)CC2)oc2c1C(=O)CCC2 | 0%
CC1(C)C=Cc2c(ccc3c2OC[C@@H](c2ccc(O)cc2O)C3)O1 | 2%
C#CCOCCOCCOCCNc1nc(N2CCN(C(=O)[C@H](C(C)C)n3cc(CCO)nn3)CC2)nc(N2CCN(C(=O)[C@H](C(C)C)n3cc(CCO)nn3)CC2)n1 | 2%
O=C(CC1SCCNC1=O)Nc1ccc(Cl)cc1 (configuration not stated) | -10%
COCCCNC(=S)N1CCN(c2nc(-c3cccc(OC)c3)cs2)CC1 | -4%
CN1C(=O)/C(=C/c2ccc(C(=O)NC3CCCC3)cc2)Oc2ccccc21 | 2%
Nc1nonc1-n1nnc(C(=O)N/N=C/c2cc(Br)ccc2O)c1CSC1=NCCS1 | 8%
C/C(=N\NC(=O)c1ccc(NS(=O)(=O)c2cccs2)cc1)c1ccc2ccccc2c1 | -4%
C#CCOCCOCCOCCNc1nc(N2CCN(C(=O)[C@H](CCC(=O)O)n3cc(C(N)CO)nn3)CC2)nc(N2CCN(C(=O)[C@H](CCCCN)n3cc(C(N)[C@H](C)CC)nn3)CC2)n1 (some centres not stated) | 3%
Cc1ccc(NC(=O)CCNS(=O)(=O)c2ccc3c(c2)oc(=O)n3C)cc1C | 3%
COc1cc2c(cc1OC)C(C)N(S(=O)(=O)c1cnc(Cl)c(Cl)c1)CC2 (configuration not stated) | 10%
O=C(CCN1C(=O)c2ccccc2C1=O)NCCN1CCOCC1 | -3%
C/C=C/C(=O)OCc1csc(CC(=O)Nc2ccccc2C)n1 | -6%
COCCNC(=O)/C(C#N)=C/c1nc(N(C)C)n(-c2ccc(F)cc2)c1Cl | 63% (active)
Cc1cccc(CCNC(=O)Cn2ncc3c([nH]c4ccc(C)cc43)c2=O)c1 | -4%
Cc1c(CCOC(=O)CC23CC4CC(CC(C)(C4)C2)C3)sc[n+]1Cc1ccc([N+](=O)[O-])cc1 | 54% (active)
CCOC(=O)CC1C(=O)NCCN1c1nc2c(C)cccn2c(=O)c1/C=C1\SC(=S)N(C(C)CC)C1=O (configuration not stated) | -23%
O=c1c2c3c(sc2n(CCN2CCCC2)c(=O)n1Cc1ccccc1)CCCCC3 | 1%
CCOc1ccc(N(CC)S(=O)(=O)c2cccc3nsnc23)cc1 | 2%
O=C(CSc1ccc(-c2ccc(Br)cc2)nn1)NCC1CCCO1 (configuration not stated) | 6%

Compound | percent response
Cc1ccc(CNC(=O)c2ccc3c(c2)S(=O)(=O)c2ccccc2C3=O)cc1 | 6%
CN(C(=O)CN1C(=O)CCSc2ccc(S(=O)(=O)N3CCCC3)cc21)c1ccccc1 | 1%
CCOc1ccc(C(=O)NCCCN2CCCC2=O)cc1 | 8%
CCCn1c(=N)n(CC(=O)c2ccc(Cl)c(Cl)c2)c2ccccc21 | 29% (active)
CCOC(=O)N1CCN(C(=O)C2CCN(S(=O)(=O)c3cc(Cl)ccc3OCC)CC2)CC1 | 5%
COc1ccc(-c2ccc(CNCCCN3CCOCC3)o2)cc1Cl | 2%
COc1cc(CNCc2ccc(OC)c3ccccc23)cc(OC)c1OC | 6%
O=S(=O)(c1ccc(Cl)s1)N1CCC2(CC1)OCCO2 | -1%
CCOc1ccc(Br)cc1CSC(=N)N | -1%
CN(C)CCCN(C(=O)c1ccc(S(=O)(=O)N2CCCc3ccccc32)cc1)c1nc2ccc(F)cc2s1 | 65% (active)
O=C(Nc1cccc(-c2cccc(Cl)c2)c1)C1CCN(C2CCC2)CC1 | 14%
CCN1CCN(c2ccc(S(=O)(=O)N3CCCCC3)cc2NC(=O)Cc2c(Cl)cccc2Cl)CC1 | 24% (active)
CN(Cc1ccccn1)Cc1nc(-c2ccc(Cl)cc2)no1 | -10%
CNC(C)C#Cc1ccc2sc3cc(OC)c(OC)cc3c(=O)c2c1 (configuration not stated) | 13%
Cc1ccc([N+](=O)[O-])c(OCCCNCC(C)O)c1 (configuration not stated) | 7%
Cc1cccc(Nc2nc(NCCO)nc(N3CCCC3)n2)c1 | 4%
Cc1ccc(S(=O)(=O)NC(=O)N2CCCC(C)(C)C2)cc1 | 24% (active)
C#CCOCCOCCOCCNc1nc(N2CCN(C(=O)[C@H](CCC(=O)O)n3cc(C(N)CO)nn3)CC2)nc(N2CCN(C(=O)[C@H](Cc3ccc(O)cc3)n3cc(C(N)[C@H](C)CC)nn3)CC2)n1 (some centres not stated) | 1%
O=C(NC1=NCCS1)[C@H](Cc1ccccc1)N1C(=O)c2ccccc2C1=O | 0%
O=C(CN1CCN(C(=O)c2ccco2)CC1)Nc1ccc(Cl)c(C(F)(F)F)c1 | 24% (active)
